Results taken from PubChem BioAssay AID777 (Sanford-Burnham Center for Chemical Genomics, 2007).
Hit rate of the full screen: of about 96,000 compounds, about 19,000 (20%) were called active. Only a sample is shown. Unmarked numbers belong to inactive results.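 Rule for the calls: active = blocking of liver enzyme CYP2C9 beyond about 50% at 5 µM (limit read from the data); inactive = the rest.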

Each compound was assayed against Cytochrome P450 2C9 (Homo sapiens) (UniProt P11712) (assay: blockers of cytochrome P450 2C9 activity – biochemical, luminescence, ADME assay, primary screen (AID 777)). Details: CYP2C9 Supersomes, luciferin-H conversion, at 5 µM, stronger effect = higher value.
Cytochrome P450 2C9 (Homo sapiens), sequence (P11712 whole entry, looked up): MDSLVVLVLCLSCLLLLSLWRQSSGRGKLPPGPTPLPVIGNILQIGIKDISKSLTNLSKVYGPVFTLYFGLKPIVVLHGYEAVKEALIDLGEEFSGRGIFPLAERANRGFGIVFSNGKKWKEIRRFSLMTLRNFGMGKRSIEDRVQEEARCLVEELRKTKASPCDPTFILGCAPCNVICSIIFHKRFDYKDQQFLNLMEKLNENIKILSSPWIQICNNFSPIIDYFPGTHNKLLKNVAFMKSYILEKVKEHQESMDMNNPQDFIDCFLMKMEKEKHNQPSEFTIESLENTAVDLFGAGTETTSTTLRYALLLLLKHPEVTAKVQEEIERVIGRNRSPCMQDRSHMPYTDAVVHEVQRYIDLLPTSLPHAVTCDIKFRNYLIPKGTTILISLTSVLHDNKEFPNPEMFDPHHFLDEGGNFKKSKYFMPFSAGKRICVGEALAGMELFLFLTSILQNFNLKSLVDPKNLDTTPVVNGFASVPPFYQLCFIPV

Compound	inhibition
NC(=O)CCCC1=NS(=O)(=O)c2ccccc2N1	4.2%
O=C(NCC1CCCO1)c1ccc2ccccc2n1 (configuration not stated)	-36.5%
COc1ccc(F)cc1S(=O)(=O)Nc1ccc2c(c1)OCO2	39.7%
COc1nc(Oc2ccc(=O)n(C)n2)nc(N(C)C)n1	-16.1%
Cc1ccccc1CN1CCN(CC(=O)NCc2ccccn2)C1=O	-9.3%
CCOC(=O)Cc1csc(NC(=O)CSc2nc(C)cc(=O)[nH]2)n1	23.2%
COC(=O)c1cnn2c(C(F)(F)F)cc(-c3ccco3)nc12	-10.8%
CCN(CC)S(=O)(=O)c1cc(C(=O)Nc2ccccn2)ccc1C	38.8%
COC(=O)c1ccc(CSc2nc3ccccc3c(=O)n2-c2cccc(OC)c2)o1	100% (active)
O=C(CCCn1c(=O)oc2ccccc21)Nc1cccnc1	-30.9%
COc1ccc(C2C=C(c3ccc(Br)cc3)Nc3nc(NS(C)(=O)=O)nn32)cc1 (configuration not stated)	-11.7%
CCOC(=O)c1ccc(NC(=O)Cn2nnc(-c3ccc(C)cc3)n2)cc1	32%
COCC(C)N=CC1=C(O)CC(C)(C)CC1=O (configuration not stated)	-5.7%
Cc1cc(=O)[nH]c(SCC(=O)N2c3ccccc3CC2C)n1 (configuration not stated)	8%
CC(=O)Oc1ccc2c(C)c(CC(C)O)c(=O)oc2c1 (configuration not stated)	-16%
O=C(O)CCSc1nnc(-c2ccccc2)n1-c1ccccc1	-14.5%
Cc1csc2ncc(C(=O)N(Cc3ccccc3)c3ccccn3)c(=O)n12	6.4%
O=C(c1ccc(=O)[nH]c1)N(Cc1ccco1)C1(C(=O)NC2CCCCC2)CCCCC1	-8.6%
O=C1CC(c2ccccc2)C(=O)N1c1cccc(O)c1 (configuration not stated)	45%
Cc1ccc(C(c2sc3nc(C)nn3c2O)N2CCN(c3ccccc3)CC2)cc1 (configuration not stated)	36%
COc1ccc(CCNS(=O)(=O)c2ccc(Cl)s2)cc1OC	87.3% (active)
COc1cccc(C2/C(=C(/O)c3ccncc3)C(=O)C(=O)N2CCCN(C)C)c1 (configuration not stated)	-17.5%
Cc1ccc(-n2ncc3c(=O)[nH]cnc32)c(C)c1	2.5%
O=C(c1cc(-c2cccc(O)c2)on1)N1CCc2ccccc2C1	55.8% (active)
Cc1cccc(N2C(=O)c3cccnc3C2=O)c1	3.1%

Compound	inhibition
N=C(N)SCc1cccc2ccccc12	-24.4%
CCN(c1ccccc1)S(=O)(=O)c1ccc(NC(=O)C(C)(C)C)cc1	31.5%
Cn1c(=O)cc(OCCCC(=O)N2CCN(Cc3ccc4c(c3)OCO4)CC2)c2ccccc21	9.3%
CCCSC1=C(C#N)C(c2ccccc2C)C(C(=O)OC)C(=O)N1 (configuration not stated)	33.7%
O=c1c2ccccc2nc(CSc2nnnn2-c2ccccc2)n1-c1ccccc1	-6.4%
Cc1ccc(C(=O)c2c(NC(=O)c3ccccc3)sc(C)c2C)cc1	43%
CC(C)(C)NC(=O)Cn1cnc([N+](=O)[O-])n1	-14.1%
CC(C)(CNCC(O)c1ccccc1)N1CCOCC1 (configuration not stated)	-3.5%
COc1ccc(NC2CC(=O)N(C)C2=O)cc1 (configuration not stated)	1.8%
Cn1c(C(=O)N2CCC(C(N)=O)CC2)cc2c(=O)n(C)c3ccccc3c21	-6.8%
COc1cccc(OC)c1C(=O)Nc1ccc(N2CCCCC2)cc1	10.6%
O=C(CSc1nnc(-c2ccccc2)o1)N1CCOCC1	-9.8%
O=C(Nc1ccccc1-c1nnn(CC(=O)N2CCN(c3ccccc3)CC2)n1)c1cccs1	80.1% (active)
O=C(c1ccc2c(c1)OCO2)N1CCN(C(=O)c2ccco2)CC1	15.8%
COc1ccc(C2CC(=O)Nc3cc(C)c(C)cc32)c(OC)c1OC (configuration not stated)	57% (active)
CCOC(=O)c1ccc(-c2ccc(C(=O)Nc3cccnc3)o2)cc1	14.6%
COc1cc(C2C(C(=O)OCCC#N)=C(C)NC3=C2S(=O)(=O)c2ccccc23)cc(OC)c1OC (configuration not stated)	50.9% (active)
COc1cc2c(cc1NC(=O)CN1CCN(S(=O)(=O)c3ccc(F)cc3)CC1)oc1ccccc12	78.7% (active)
COc1ccc(OCC(=O)N2CCN(C(=O)COc3ccccc3)CC2)cc1	-2.8%
O=c1cc(Cn2nnc(-c3ccc(Cl)cc3)n2)nc2sccn12	63.5% (active)
O=C(Nc1nsc(-c2ccccc2)n1)c1ccncc1	45.7%
COc1ccc2c(c1OC)C(=O)N(c1ncn[nH]1)C2	-23.9%
CCCCOc1ccc(CSC(=N)N)cc1[N+](=O)[O-]	20%
CC1CSc2nnc(CCc3ccccc3)n21 (configuration not stated)	-10.1%
O=C(CS(=O)(=O)Cc1ccccc1)NCC1CCCO1 (configuration not stated)	-17.4%

Compound	inhibition
O=C(c1ccccc1)N1CCN(c2ccc([N+](=O)[O-])c(NCc3ccco3)c2)CC1	87.1% (active)
Cc1ccc(-c2nc(C)sc2CC(=O)O)cc1	5.6%
CCN(c1ccc2c(c1)OCO2)S(=O)(=O)c1cc(Br)cc2c1N(C(=O)C1CC1)CC2	33.6%
O=C(COc1ccc(S(=O)(=O)NCCc2ccccc2)cc1)N1CCCC1	45.1%
CCCCCCSc1nsc(N)n1	1.5%
Nn1c(SCC(=O)NC2CCCC2)nnc1-c1ccccc1F	8.6%
Cc1nnc(NC(=O)CCCOc2ccccc2)s1	-8.5%
O=C(Cn1cnc2ccccc2c1=O)NCC1COc2ccccc2O1 (configuration not stated)	61.2% (active)
CCn1c(=O)c(=O)n(CC)c2cc(S(=O)(=O)N3CCc4ccccc43)ccc21	96.5% (active)
N#Cc1cc([N+](=O)[O-])ccc1Oc1cccc(/C=N/NC(=O)c2ccc(Cl)cc2)c1	59.3% (active)
C#CC(C)(C)NC(=O)CSc1nc2c(c(=O)n(C)c(=O)n2C)n1CCCC	23.7%
COC(=O)C1=C(C)NC(=O)NC1/C=C/c1ccccc1 (configuration not stated)	-0.6%
COc1ccccc1CNC(=O)C1CCN(c2nc3ccccc3o2)CC1	-3.9%
Cc1ccc(N2C(=O)C3C(c4ccccc4)(C2=O)C3(c2ccccc2)c2ccccc2)cc1 (configuration not stated)	28.1%
CCOc1ccc2[nH]c(=O)c(C(c3nnnn3CCOC)N3CCOCC3)cc2c1 (configuration not stated)	6.5%
CC(C)OC(=O)c1cc(NC(=O)C2C3CCC(O3)C2C(=O)O)cc(C(=O)OC(C)C)c1 (configuration not stated)	79.4% (active)
CC(C)Cc1nc(N2CCOCC2)c(C#N)c2c1CCC2	39.5%
O=c1cc(O)nc(SCc2ccccc2Cl)[nH]1	37%
CC1(C)CC(=O)C=C(NCc2ccncc2)C1	7.3%
CC(=O)NS(=O)(=O)c1ccc(NC(=O)/C=C/c2ccccc2Cl)cc1	12.7%
N#Cc1c(N)nc2c3c(sc(=N)c2c1N)NC(=O)CC3c1ccccc1Cl (configuration not stated)	8.6%
CCOc1cc(/C=C2/N=C(c3ccc(C(C)(C)C)cc3)OC2=O)cc(Cl)c1OS(C)(=O)=O	30.3%
COc1ccccc1-c1nnc(SCC(=O)N2CC(C)CC(C)C2)o1 (configuration not stated)	-292%
CCOc1cccc(NC(=O)C2CCCN(S(=O)(=O)c3ccc(OC)cc3)C2)c1 (configuration not stated)	21.3%
COc1cc(C(=O)NC(=S)NCc2ccco2)cc(OC)c1OC	18.9%

Compound	inhibition
Clc1ccc(-c2cc(COc3ccccc3)no2)cc1Cl	-0.8%
Cn1c(=O)c2c(nc(SCC(=O)Nc3ccccc3N3CCCCC3)n2C)n(C)c1=O	93.9% (active)
Cc1ccccc1C(=O)NCCN=C1NS(=O)(=O)c2ccccc21	7.9%
COc1ccccc1-c1cc(C(=O)NCCCn2ccnc2)no1	-25.8%
CCOC(=O)CSc1nc2sc3c(c2c(=O)[nH]1)CC(C)(C)OC3	15.3%
COc1ccc(CCNC(=O)CSc2nnc(CNC(=O)c3cccs3)o2)cc1OC	17.8%
CC(C)C[C@@H](N)c1nnc(SCC(=O)c2ccc(Cl)cc2)o1	49.8%
CCOc1ccc(NC(=O)N(CC(C)C)CC(C)C)cc1	6.8%
C/C(=N\NC(=O)Cc1ccc(Cl)cc1)c1ccccn1	32.4%
Cn1c(=O)n(C)c(=O)n(CC(=O)N2CCCCC2)c1=O	-13.7%
O=C(CSCc1ccc(Br)cc1)Nc1ccc(S(=O)(=O)N2CCCCCC2)cc1	56.5% (active)
CCOC(=O)c1ccc(N2C(=O)CC(N3CCC(C(=O)OCC)CC3)C2=O)cc1 (configuration not stated)	38.3%
CCCCOc1ccc(Cl)cc1CSc1nncn1N	74.2% (active)
Cc1nnc(SCC(=O)N/N=C/c2cn(-c3ccccc3)nc2-c2ccc(F)cc2)n1-c1ccccc1	29.6%
CCNC(=O)c1c(O)c2cccc3c2n(c1=O)CC3	10.3%
O=C(COc1cc(Cl)c(Cl)cc1Cl)NC(=O)NC1CCCC1	-13%
O=C(Nc1ccc(Cl)cc1)N1CCc2[nH]c3ccccc3c2C1	14.2%
Cc1nn(-c2ccccc2)c2[nH]c(C(F)(F)F)cc(=O)c12	46.9%
COC(=O)c1ccc(COC(=O)c2c(C)nn(Cc3ccccc3Cl)c2Cl)o1	83.3% (active)
CCOc1ccc(C(CCc2ccccc2)NC(=O)c2ccc(OC)c(OC)c2)cc1OCC (configuration not stated)	76.1% (active)
Cn1ncc2c(Nc3cccc4ccccc34)ncnc21	-1.5%
COc1ccc(S(=O)(=O)N2CCC(C(=O)N3CCOCC3)CC2)cc1OC	43.3%
